Our source for the binding signal values is paper PMC12136788.

To fix the notation:
B1: chr2:131139019:131139020:-_ENSMUSG00000048911_ENSMUST00000059372|mus_mus|FALSE|FALSE (ssRNA)
RNA: GGGAGUUCUACAGUCCGACGAUCGAUAUAGAUGUUGAGAGGCAGAUUCUGGAAUCCAAUAUUAGGCAUCCUGAAGUUAUAAUGUGGGAAAUCUGAGCUCAUGGAUGAACCGGGCGACGGGCAGCGGGCGUGCGGGCGGCGGCGCAACAGAGGAUUGAGCAUCA
B2: chr11:77336104:77336105:-_ENSG00000074201_ENST00000525064|hu_mus|hu_hu_hu_mus_False|98_108 (ssRNA)
RNA: GGGAGUUCUACAGUCCGACGAUCCUCGCACAUUGCAGUGAACAUUGCCUCCAAUGCUGACUUAUCACUGGGCACAAAUCGAAAUUCAGAAAUGGGUUCAACAUCAUCAUUGUCUUCCUCAUCUUCAUCAGAGAGAGGUUCUUUCAACAGAGGAUUGAGCAUCA
B3: 49074419_49074539_462_3pUTR_ENSMUSG00000020346_ENSMUST00000109194|mouse|control|control (ssRNA)
RNA: GGGAGUUCUACAGUCCGACGAUCCACAGGCAAUGACCAGGAUGGGGAUCUGCACUGGUGAGGGGGUCACAGGCACACGGGGCCAGGCUGGAGGGGCCACAGUGGGAACUCUCCACCUCUGCCUCCACAAAGCAUAAUGCUCCUCAACAGAGGAUUGAGCAUCA
B4: chr8:92086081:92086082:+_ENSG00000155100_ENST00000285420|hu_mus|motif|central (ssRNA)
RNA: GGGAGUUCUACAGUCCGACGAUCAAUCCGAGGUGGUUGAUUCUCAAGUACCAAGUUUGAAAUGUUAACAGCAACAGAAUCGGUCUUACUGUCCUUGAAAGUCAAUUGCUUCAAUUGCUCCAGUUCUUCCCUGUGUUUUUGCUCCAACAGAGGAUUGAGCAUCA
B5: chr3:10015032:10015033:+_ENSMUSG00000027533_ENSMUST00000029046|mus_mus|mus_mus_mus_hu_True|38_48 (ssRNA)
RNA: GGGAGUUCUACAGUCCGACGAUCGUUUUUACCAUCACAAGUGAUGAUACAAUCUGGCUUGGCCAUUGCGCCCAUUUUUCGCAAAGCCAGUCCUACUCCUAGCUCUUUCAUGUAUUCAUCAAAGCCUUUGCUGUCCACCAGGCGCAACAGAGGAUUGAGCAUCA
B6: chr2:48026839:48026840:+_ENSG00000116062_ENST00000540021|hu_hu|hu_hu_hu_mus_False|18_48 (ssRNA)
RNA: GGGAGUUCUACAGUCCGACGAUCAUAGUGAGCCACUAGCGUCCUAAAUCUGGAACAGUGGCGGUCAUCCGAAAACUGGCCGAUGAAAAACUUUCCCAGUGAAGUGUCCACAAAGCACACACCAUAUACACGAGUGUGACCAGACAACAGAGGAUUGAGCAUCA
B7: chr11:46405157:46405158:+_ENSG00000110492_ENST00000395566|hu_hu|hu_hu_hu_mus_False|1_18 (ssRNA)
RNA: GGGAGUUCUACAGUCCGACGAUCCCCUCCCCACUUUGGGCACUUGGUGUGGGCGUGAGAGGACAGGCGUGAUUGACAGAGCUGACAGGAAGACAAAAGGCACUGGUGGGUUAUAUCUCGGGCCUGGGGGAGAGGAGGCGUGGGCAACAGAGGAUUGAGCAUCA
B8: chr11:46405157:46405158:+_ENSG00000110492_ENST00000395566|hu_hu|hu_hu_hu_mus_False|98_108 (ssRNA)
RNA: GGGAGUUCUACAGUCCGACGAUCCCCUUAGGGGUGGGGCUGGGGAGUGUGGGCGUGAGAGGACAGGCGUGAUUGACAGAGCUGACAGGAAGACAAAAGGCACUGGUGGGUUAUAUCUUGGGCCUGUGGGAGAGGAGGGCUCCGCAACAGAGGAUUGAGCAUCA
B9: chr11:46405157:46405158:+_ENSG00000110492_ENST00000395566|hu_hu|hu_hu_hu_mus_False|18_28 (ssRNA)
RNA: B7 RNA with U111C, U113C, C138G, G139C, G141C, G142C
B10: chr11:46405157:46405158:+_ENSG00000110492_ENST00000395566|hu_hu|hu_hu_hu_mus_False|8_108 (ssRNA)
RNA: GGGAGUUCUACAGUCCGACGAUCCCCUUAGGGGUGGGGGCACUUGGUGUGGGCGUGAGAGGACAGGCGUGAUUGACAGAGCUGACAGGAAGACAAAAGGCACUGGUGGGUUAUAUCUUGGGCCUGUGAGAGGGAGGGGCUCCGCAACAGAGGAUUGAGCAUCA
B11: chr11:46405157:46405158:+_ENSG00000110492_ENST00000395566|hu_hu|hu_hu_hu_mus_False|58_108 (ssRNA)
RNA: B10 RNA with G78A, G83A, A86G, A128G, G132A, A134G, G135A
B12: chr11:46405157:46405158:+_ENSG00000110492_ENST00000395566|hu_hu|hu_hu_hu_mus_False|18_108 (ssRNA)
RNA: B10 RNA with U118C, U126G, A128G, G132A, A134G, G135A
B13: chr6:83878822:83878823:+_ENSMUSG00000030016_ENSMUST00000032088|mus_hu|FALSE|FALSE (ssRNA)
RNA: GGGAGUUCUACAGUCCGACGAUCCUCCUCGAGGAUUAAACCUGGGUCUCGACAUGGCUAUUUUCAAGAAAGCCUGAUUUAAUAAAGUAUAAGGUGGUGUUGAACCAUGUGAGGCAACGGCAUUCAGCUGCUGAAGCGCCAACUCAACAGAGGAUUGAGCAUCA
B14: chr12:67691335:67691336:+_ENSG00000111530_ENST00000540319|hu_mus|motif|central (ssRNA)
RNA: GGGAGUUCUACAGUCCGACGAUCCAUGGAGUCAUUUUUGGACAACUCUGACAACAGAUGUUCAAUAAGGUCUACAAAAACGGUAUUUCCGCAGCUCAUAACUAGGUGGCCAAGAGCAAUAAUUGUUCUUUUCCUCACUGCAAGCAACAGAGGAUUGAGCAUCA
B15: chr15:75216061:75216062:-_ENSG00000178741_ENST00000564811|perfect_dup|motif|central (ssRNA)
RNA: GGGAGUUCUACAGUCCGACGAUCUUUGUCAAGGCCCAGUUCCUCCGGAGUGGAGAUUCCCAGUUCAUUUAAAGUUGGUCGGAGUUCCUGGAUGACAUAGGGGUAGAUUUCCUUAUGAGGUCCUGCUUUGUCCUUAACAACCUCCAACAGAGGAUUGAGCAUCA
B16: chrX:98838459:98838460:+_ENSMUSG00000034160_ENSMUST00000044475|mus_mus|FALSE|FALSE (ssRNA)
RNA: GGGAGUUCUACAGUCCGACGAUCUCCCAAAUUCGAAUAGGCUUCUGCUAGAAGGGGAUUCUGUUUAAUUGCCAAGGUGCUAAAAUGAGCAGAUCUGUCCAGCCUUCGACACUGGAAGUGUAUAGAUGAAAGUAAUAAAAGAACCAACAGAGGAUUGAGCAUCA
B17: chr7:125984895:125984896:+_ENSMUSG00000030982_ENSMUST00000106553|mus_mus|motif|central (ssRNA)
RNA: GGGAGUUCUACAGUCCGACGAUCGUAGAAGGCAAGAGCUUAAAACCAAUCUGUAUAAAAGUAAAAAUAACAAAAACUUCGGAAUUCCAGGAAGAGUUAAUGGCAGCCAAGCAGAUCUUCCAGGAUGUGGCACUGGGACUCCCGCAACAGAGGAUUGAGCAUCA
B18: chr12:16048344:16048345:+_ENSG00000023734_ENST00000419869|hu_hu|hu_hu_hu_mus_True|8_18 (ssRNA)
RNA: GGGAGUUCUACAGUCCGACGAUCAGAUCGUCCAUAAGUAAUAACCAAAAUCUCUCCUUCAGGAAUAUACUCCAUGCUGCUAACAGACAUAUUAAAAUUCAGAGAUUUCACUUCUGUCAUAGUAGCAUGAUCCCAAAGCCGAACCAACAGAGGAUUGAGCAUCA
B19: chr16:94690093:94690094:+_ENSMUSG00000040785_ENSMUST00000117648|mus_mus|motif|central (ssRNA)
RNA: GGGAGUUCUACAGUCCGACGAUCUGGGACUCCUGUGAGCAGACAGCAUCUUCCCAGGGUAAAAAAAAAAAAUAGCCAAUACGGAUUUAAAAAGUAUUUUAUAAUUGAUUACCAAAAUGUAGAUUAAUUGAAUCAUAAGCACUUCAACAGAGGAUUGAGCAUCA
B20: chr16:94690093:94690094:+_ENSMUSG00000040785_ENSMUST00000117648|mus_mus|FALSE|FALSE (ssRNA)
RNA: B19 RNA with G82U, G83A
B21: chr12:16048344:16048345:+_ENSG00000023734_ENST00000419869|hu_hu|hu_hu_hu_mus_True|18_78 (ssRNA)
RNA: B18 RNA with U57C, A135G
B22: chr12:42180722:42180723:-_ENSMUSG00000036295_ENSMUST00000043884|mus_hu|mus_mus_mus_hu_True|58_108 (ssRNA)
RNA: GGGAGUUCUACAGUCCGACGAUCCUGUAGGAGCAGAAUCUGUGUGUUAGCUGGCAAUCUGGCUGGGAAAGUUAAAAGCCCUAAAUCAUUACAAUCCACUGUAGAUGCUUCCAUAUAAAUGGAUCUGGGUGUAAACCAAGGCCUCAACAGAGGAUUGAGCAUCA
B23: 109710003_109710123_2987_3pUTR_ENSMUSG00000031924_ENSMUST00000034400|mouse|control|control (ssRNA)
RNA: GGGAGUUCUACAGUCCGACGAUCUUCUGCCUCCCAAGUGCUGGGAUUAAAGAUUUAAAAAAAAAAAAGCAUCCUUUUUAUAUAAUAUAAAAUGACAUUACAUUAUCAGUAGUUCAAAAGAAGCCCUGGGUAUUGACGGAUUUCCAACAGAGGAUUGAGCAUCA
B24: chr4:6323411:6323412:-_ENSMUSG00000028245_ENSMUST00000029910|mus_hu|FALSE|FALSE (ssRNA)
RNA: GGGAGUUCUACAGUCCGACGAUCAGAAAAAUAUUUUUAAUGUAGAAAAGAUGAAUAGCUGUAAUGAAAUACAAACCGUUCCUAUACACAGUAAACUUACUAAGAACUGCUAAUCCUUCUCCAGGUUCUUAGAAUCUGGGUACACAACAGAGGAUUGAGCAUCA

Numbering of substitutions follows the chain as printed. Over roughly 24,000 sequences, “enrichment r” has its median near 0.99; the highest 2% begin near 3.7. The sample as a whole holds a higher share of the highest values than the screen did.

This assay deals with T1, UNK ZnF1-3 (human, UniProt Q9C0B0 31-174).
T1 sequence: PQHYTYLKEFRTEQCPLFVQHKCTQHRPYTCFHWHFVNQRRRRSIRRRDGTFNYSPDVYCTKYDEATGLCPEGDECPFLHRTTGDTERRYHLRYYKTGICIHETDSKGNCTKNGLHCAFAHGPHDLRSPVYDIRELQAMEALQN
As to the kind of experiment: nsRBNS (natural sequence RNA bind-n-seq); RBNS binding buffer (assumed for nsRBNS): 25 mM Tris pH 7.5, 150 mM KCl, 3 mM MgCl2, 0.01% Triton X-100, 500 ug/ml BSA, 20 U/ml SUPERase-In, 4 C; UNK is unkempt and MSI1 is Musashi-1; names of the RNAs are library labels; protein concentration not given here; high values mean tight binding.
On to B1, for which the binding signal stood at 0.719 enrichment R.
The value for B2 was 0.914 enrichment R; that for B3 was 0.862 enrichment R.
The value for B4 was 1.01 enrichment R; that for B5 was 0.575 enrichment R.
The value for B6 was 1.2 enrichment R.
For B7, the binding signal came out at 3.4 enrichment R.
The value for B8 was 3.34 enrichment R; that for B9 was 3.48 enrichment R; that for B10 was 4.04 enrichment R.
The value for B11 was 3.45 enrichment R; that for B12 was 4.17 enrichment R; that for B13 was 1.46 enrichment R.
The value for B14 was 0.704 enrichment R; that for B15 was 0.656 enrichment R; that for B16 was 1.64 enrichment R.
Molecule B17 yielded a binding signal of 3.93 enrichment R.
Molecule B18 yielded a binding signal of 0.71 enrichment R.
The value for B19 was 4.87 enrichment R; that for B20 was 7.05 enrichment R; that for B21 was 0.91 enrichment R.
The molecule B22 showed a binding signal of 1.07 enrichment R.
The value for B23 was 2.62 enrichment R; that for B24 was 1.02 enrichment R.
